A short description of assay [1]: qHTS assay to identify small molecule antagonists of the glucocorticoid receptor (GR) signaling pathway - cell viability counter screen (AID 720693). Further: nearly all actives have a fitted effect of over 55% in size. Further: potency means the concentration at half of the fitted maximal effect.
The nature of assay [2]: qHTS assay for identifying genotoxic compounds that show differential cytotoxicity against isogenic chicken DT40 cell lines with known DNA damage response pathways - wild type cell line (AID 743012). Further: nearly all actives have a fitted effect of over 60% in size. Further: potency means the concentration at half of the fitted maximal effect. Put shortly:
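Viability by ATP luminescence (CellTiter-Glo, 30 min RT) after 40 h compound treatment at 37 C/5% CO2, using 300 parental DNA repair-proficient DT40 cells per well.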
For orientation: qHTS replaces the single test concentration by a dilution series.

The nature of assay [3]: qHTS assay for identifying genotoxic compounds that show differential cytotoxicity against isogenic chicken DT40 cell lines with known DNA damage response pathways - Rev3 mutant cell line (AID 743014). Further: nearly all actives have a fitted effect of over 55% in size. Further: potency means the concentration at half of the fitted maximal effect.
The nature of assay [4]: qHTS assay for identifying genotoxic compounds that show differential cytotoxicity against isogenic chicken DT40 cell lines with known DNA damage response pathways - Rad54/Ku70 mutant cell line (AID 743015). Further: nearly all actives have a fitted effect of over 60% in size. Further: potency means the concentration at half of the fitted maximal effect.
Assay [5] can be described thus: qHTS assay to identify small molecule antagonists of the androgen receptor (AR) signaling pathway - cell viability counter screen (AID 743033; further: nearly all actives have a fitted effect of over 45% in size; further: potency means the concentration at half of the fitted maximal effect).
A short description of assay [6]: qHTS assay to identify small molecule antagonists of the androgen receptor (AR) signaling pathway using the MDA cell line - cell viability counter screen (AID 743041; further: nearly all actives have a fitted effect of over 45% in size; further: potency means the concentration at half of the fitted maximal effect). The procedure, abridged: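 Viability read by CellTiter-Fluor fluorescence in the same wells as the antagonist screen, added after 15.5 h of a 16 h, 37C exposure. Human breast carcinoma MDA-kb2 AR-luc cells, compounds co-dosed with agonist R1881.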

Assay [7] can be described thus: qHTS assay to identify small molecule antagonists of the thyroid receptor (TR) signaling pathway - cell viability counter screen (AID 743064). Further: nearly all actives have a fitted effect of over 50% in size. Further: potency means the concentration at half of the fitted maximal effect. Put shortly: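 GH3.TRE-Luc rat pituitary cells dosed after 4 hr plating, co-stimulated with T3 at 1 nM final, incubated 23.5 h at 37 C. Viability measured in the same wells by CellTiter-Fluor fluorescence after 30 min further at 37 C.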

The subject of assay [8] is thyroid hormone receptor (rat, GH3 cells). As to the kind of experiment: qHTS assay to identify small molecule agonists of the thyroid receptor (TR) signaling pathway (AID 743066; calls by dose curve).
Assay [9] can be described thus: qHTS assay to identify small molecule antagonists of the estrogen receptor alpha (ER-alpha) signaling pathway - cell viability counter screen (AID 743074; calls by dose curve;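 further: HEK293 cells carrying ER-alpha-UAS-bla reporter stimulated with 17beta-estradiol; nearly all actives have a fitted effect of over 45% in size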; further: potency means the concentration at half of the fitted maximal effect).
A short description of assay [10]: qHTS assay to identify small molecule antagonists of the estrogen receptor alpha (ER-alpha) signaling pathway using the BG1 cell line - cell viability counter screen (AID 743081).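 Further: compound given together with 17beta-estradiol as the ER stimulus; nearly all actives have a fitted effect of over 45% in size.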 Further: potency means the concentration at half of the fitted maximal effect.
The target in assay [11] is Aromatase (Homo sapiens) (UniProt P11511). Description: qHTS assay to identify aromatase inhibitors (AID 743083). Further: nearly all actives have a fitted effect of over 55% in size. Further: potency means the concentration at half of the fitted maximal effect.
Chain of Aromatase (Homo sapiens) (P11511 whole entry, looked up): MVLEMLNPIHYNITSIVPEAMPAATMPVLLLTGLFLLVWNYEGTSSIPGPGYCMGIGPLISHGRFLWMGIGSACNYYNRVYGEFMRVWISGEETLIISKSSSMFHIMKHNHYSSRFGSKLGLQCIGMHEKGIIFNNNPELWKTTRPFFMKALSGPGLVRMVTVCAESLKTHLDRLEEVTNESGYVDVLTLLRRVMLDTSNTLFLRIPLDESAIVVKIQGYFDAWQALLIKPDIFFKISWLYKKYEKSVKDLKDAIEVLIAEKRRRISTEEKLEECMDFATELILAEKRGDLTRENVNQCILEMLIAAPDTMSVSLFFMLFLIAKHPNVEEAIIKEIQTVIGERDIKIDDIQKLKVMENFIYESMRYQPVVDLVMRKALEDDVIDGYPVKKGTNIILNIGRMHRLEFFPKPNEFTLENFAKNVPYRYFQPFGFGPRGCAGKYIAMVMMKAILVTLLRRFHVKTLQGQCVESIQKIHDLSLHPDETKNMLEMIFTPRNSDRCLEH
A short description of assay [12]: qHTS assay to identify aromatase inhibitors - cell viability counter screen (AID 743084).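 Further: cells stimulated with testosterone during compound exposure; nearly all actives have a fitted effect of over 55% in size.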 Further: potency means the concentration at half of the fitted maximal effect.
The nature of assay [13]: qHTS assay to identify small molecule antagonists of the thyroid receptor (TR) signaling pathway (AID 743065). Further: nearly all actives have a fitted effect of over 55% in size. Further: potency means the concentration at half of the fitted maximal effect. Put shortly: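 Antagonism measured as loss of luciferase signal in GH3 cells stably carrying a TRE-luciferase reporter, co-treated with compound and T3 (1 nM final) for 23.5 h at 37 C. Viability was read in the same well by CellTiter-Fluor.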
Assay [14] has as its target Estrogen receptor (Homo sapiens) (UniProt P03372). As to the kind of experiment: qHTS assay to identify small molecule agonists of the estrogen receptor alpha (ER-alpha) signaling pathway (AID 743075; calls by dose curve;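 further: HEK293 GripTite cells with ER-alpha and UAS-driven beta-lactamase reporter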; further: potency means the concentration at half of the fitted maximal effect). Conditions: HEK293 ER-alpha-UAS-bla, beta-lactamase FRET ratio, 18 h; activation: at 70.1 µM (top of the series).
Assay [15] shares this target. Description: qHTS assay to identify small molecule agonists of the estrogen receptor alpha (ER-alpha) signaling pathway using the BG1 cell line (AID 743079). Further: nearly all actives have a fitted effect of over 20% in size. Further: potency means the concentration at half of the fitted maximal effect. Conditions: BG1Luc4E2 cells, ERE-luciferase agonist, 22 h.
Assay [16] can be described thus: qHTS assay to identify small molecule antagonists of the estrogen receptor alpha (ER-alpha) signaling pathway using the BG1 cell line (AID 743080; calls by dose curve;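 further: BG1 cells stimulated with 17beta-estradiol alongside compound; nearly all actives have a fitted effect of over 25% in size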). Put shortly:
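BG1-Luc-4E2 cells (endogenous full-length ER-alpha, 4xERE luciferase) hormone-starved 5 days in charcoal-stripped FBS, plated 4,000/well for 24 h, then compound plus 17beta-estradiol for 21.5 h at 37 C; ONE-Glo luminescence read.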

Structures are written as SMILES. Where “and” joins values, the source holds several entries; their conditions need not be identical. Identical values can stand only once. Results filed as inconclusive are left out. Where a structure was tested more than once in an assay, its records may differ in their call. Calls of active or inactive are those of the source. Unless noted, the call rests on the fitted dose curve; in most records, active means well fitted curve in the direction sought with a large enough effect in the repeat runs; inconclusive means weak or mixed curves; inactive means no such curve, though single readings can be large; an effect the other way counts as inactive or inconclusive.

The source of these data is PubChem BioAssay (Tox21).
On the % scale 0 is the no-effect control and ±100 the full control effect.

Chain of Estrogen receptor (Homo sapiens) (P03372 whole entry, looked up): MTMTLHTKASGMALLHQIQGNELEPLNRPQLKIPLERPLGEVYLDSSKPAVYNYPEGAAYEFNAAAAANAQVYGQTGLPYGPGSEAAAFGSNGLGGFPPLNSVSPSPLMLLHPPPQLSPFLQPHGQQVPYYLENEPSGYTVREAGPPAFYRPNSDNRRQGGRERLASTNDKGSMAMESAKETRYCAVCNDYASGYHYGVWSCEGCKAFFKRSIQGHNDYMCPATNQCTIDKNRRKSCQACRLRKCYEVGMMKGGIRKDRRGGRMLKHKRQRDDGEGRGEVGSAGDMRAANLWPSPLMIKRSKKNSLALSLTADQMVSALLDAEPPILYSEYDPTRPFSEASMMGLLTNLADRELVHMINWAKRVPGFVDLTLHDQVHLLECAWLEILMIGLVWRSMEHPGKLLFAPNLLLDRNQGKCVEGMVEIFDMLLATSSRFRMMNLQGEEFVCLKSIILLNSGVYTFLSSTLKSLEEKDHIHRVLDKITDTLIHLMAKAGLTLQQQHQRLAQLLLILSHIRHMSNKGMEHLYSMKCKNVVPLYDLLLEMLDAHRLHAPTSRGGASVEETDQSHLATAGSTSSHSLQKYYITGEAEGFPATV

On to `CC(C)CCCCCCCCCCCCCCC(=O)O`, for which the Potency result in assay [1], in assay [2], in [3], in assay [4], in assay [5] and in [6] was “inactive” in each case. The Potency entry in [7], in assay [8], in assay [9], in assay [10], in [11] and in assay [12] was “inactive” in each case.

Regarding `O=[N+]([O-])c1cc([N+](=O)[O-])c2ccc(S(=O)(=O)O)cc2c1O`, the Potency result in assay [1], in [2], in assay [3], in assay [4], in [5] and in assay [9] was “inactive” throughout. In addition, the Potency in assay [6] was 27.1 µM (active); in assay [10], 54.2 µM (active).

For the compound `NNc1nc(-c2ccccc2)cs1`, the Potency result in assay [1], in assay [2], in assay [3], in [4], in assay [5] and in [6] was “inactive” throughout. Further, the Potency result in assay [8], in [9], in [14], in assay [16], in assay [11] and in assay [12] was “inactive” each time. In [13], the Potency is 14.1 µM (active). Also, the activation in assay [15] (at 95 µM (top of the series)) is 7.73% (inactive).

Regarding `OC1(c2ccc(Cl)c(C(F)(F)F)c2)CCN(CCCC(c2ccc(F)cc2)c2ccc(F)cc2)CC1`, the Potency in assay [1] is 15.1 µM (active); in [2], 4.22 µM (active); in assay [3], 7.5 µM (active); in assay [4], 5.96 µM (active); in [5], 19 µM (active); in assay [7], 5.96 µM (active). In addition, the Potency in [13] is 5.96 µM (active); in [9], 26.8 µM (active); in assay [11], 7.5 µM (active); in [12], 7.5 µM (active). Besides, the Potency entry in assay [6] and in [10] was “inactive” in each case.

Consider `Cc1cccc2c1cc1ccc3cccc4ccc2c1c34`, for which the Potency result in assay [1], in assay [2], in [3], in [4], in assay [5] and in [6] was “inactive” throughout. Moreover, the Potency entry in assay [7], in assay [13], in [8], in assay [9], in [16] and in assay [11] was “inactive” in each case. Further, the activation in assay [15] (at 95 µM (top of the series)) is 15.8% (inactive).

For the compound `Oc1cccc2cc3cccc(O)c3c(O)c12`, the Potency result in assay [1], in [2], in [3], in [4], in [5] and in [6] was “inactive” each time. Besides, the Potency entry in [13], in assay [8], in assay [9], in assay [11] and in assay [12] was “inactive” throughout.

With `COc1cccc(N)c1`, the Potency entry in [1], in [2], in assay [3], in [4], in assay [5] and in assay [6] was “inactive” each time. Besides, the Potency entry in [7], in [8], in [9] and in [10] was “inactive” throughout.

With `Nc1c(Cl)cc(Cl)cc1Cl`, the Potency result in assay [1], in [2], in assay [3], in assay [4], in assay [5] and in assay [6] was “inactive” throughout. Also, the Potency entry in assay [13], in [8], in assay [9], in assay [10], in [11] and in assay [12] was “inactive” each time.

Turning to `CO[Si](CCCNc1ccccc1)(OC)OC`, the Potency entry in assay [1], in [5], in [6], in assay [7], in assay [13] and in assay [8] was “inactive” in each case. Also, the Potency entry in [9], in assay [10], in assay [11] and in [12] was “inactive” in each case. The results for the Potency in assay [2], in assay [3] and in assay [4] were 12.2 µM (active), 15.4 µM (active) and 8.63 µM (active), respectively.

For the compound `CC(C)c1ccc2c(c1)CC[C@H]1[C@](C)(CN)CCC[C@]21C`, the Potency in [1] is 38.9 µM (active); in assay [2] it was 5.45 µM (active); in assay [3], 6.11 µM (active); in [4], 5.45 µM (active); in [5], 21.9 µM (active); in assay [6] it was 24.3 µM (active). Moreover, the Potency is 10.9 µM (active) in assay [7]; 12.2 µM (active) in assay [13]; 49 µM (active) in assay [9]; 19.3 µM (active) in assay [11]; 24.3 µM (active) in assay [12].

`CCN(C(=O)c1cc(C)cc(OC[C@H](C)Nc2ccncc2)c1)C(C)C`: the Potency entry in [1], in [5], in assay [6], in [8], in assay [9] and in assay [10] was “inactive” throughout. The Potency result in assay [11] and in assay [12] was “inactive” each time. Also, the results for the Potency in assay [2], in assay [3] and in assay [4] were 19.1 µM (active), 19.1 µM (active) and 17 µM (active), respectively.

As for `CCCN(CCC)C(=O)C(CCC(=O)OCCCN1CCN(CCOC(=O)Cc2c(C)n(C(=O)c3ccc(Cl)cc3)c3ccc(OC)cc23)CC1)NC(=O)c1ccccc1` (centres undefined), the Potency result in [1], in [5], in [6], in assay [9], in assay [16] and in [10] was “inactive” in each case. The Potency in assay [2] was 23.7 µM (active); in [3] it was 26.6 µM (active); in assay [4] it was 23.7 µM (active); in [7], 13.3 µM (active); in assay [13] it was 26.6 µM (active); in assay [14], 7.56 µM [activator] (active). Moreover, in [15], the Potency is 0.211 µM (active).

Regarding `CCCCCCCCOc1ccccc1C(=O)Nc1ccc(C(=O)OCC[N+](C)(CC)CC)cc1`, the Potency in assay [1] is 23.9 µM (active); in assay [2], 11.9 µM (active); in [3], 23.7 µM (active); in assay [4], 26.6 µM (active); in assay [7], 26.6 µM (active); in assay [13], 26.6 µM (active). Besides, the Potency result in [5], in [6], in assay [9], in assay [14], in assay [16] and in assay [10] was “inactive” each time. Moreover, the Potency result in assay [11] and in assay [12] was “inactive” in each case. Also, the activation in assay [15] (at 70.3 µM (top of the series)) is -29.5% (inactive).

Take `O=C1Cc2cc(CCN3CCN(c4nsc5ccccc45)CC3)c(Cl)cc2N1`: the Potency entry in assay [1], in assay [5], in assay [6], in [9], in [14] and in assay [16] was “inactive” each time. Besides, the Potency result in assay [10] and in assay [11] was “inactive” in each case. In addition, the Potency in assay [2] is 21.1 µM (active) and 10.6 µM (active); in assay [3], 33.5 µM (active) and 26.6 µM (active); in assay [4] it was 18.8 µM (active) and 9.44 µM (active); in assay [7] it was “inactive and 16.8 µM (active)”; in [12] it was “inactive and 26.6 µM (active)”. In addition, the activation in assay [15] (at 70.3 µM (top of the series)) is 1.77% (inactive) and -23.7% (inactive).
